Data on 18 molecules can be found in PubChem BioAssay (Tox21).

Records with an inconclusive call do not appear. Active and inactive are the calls of the source. Unless noted, calls come from the whole dose curve; as a rule, active = well fitted curve in the direction sought with a large enough effect in the repeat runs; inconclusive = weak or mixed curves; inactive = flat fitted curve, though single readings scatter.

The nature of test [1]: qHTS assay to test for compound auto fluorescence at 535 nm (green) in HEK293 cells (AID 720680).
Test [2] is described as follows: qHTS assay to test for compound auto fluorescence at 460 nm (blue) in HEK293 cell free culture (AID 720681). In short, it runs like this:
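Test compounds were pinned into cell-free culture medium (DMEM with 10% FBS) and fluorescence was read directly at Ex/Em 405/460 nm. Signals were expressed as fluorescence equivalents of triamterene, with DMSO vehicle as control.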

A short description of test [3]: qHTS assay to test for compound auto fluorescence at 535 nm (green) in HEK293 cell free culture (AID 720682). In short, it runs like this: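 DMEM + 10% FBS, cell-free; cpd or DMSO pinned in; Ex485/Em535 read; output as fluorescein-equivalent signal.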
Background: In qHTS, concentration-response curves come from the screen itself.

Test [4] in a line: qHTS assay to test for compound auto fluorescence at 590 nm (red) in HEK293 cell free culture (AID 720683). In short, it runs like this:
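Tox21 10K library compounds were pinned into cell-free DMEM with 10% FBS and fluorescence was read at excitation 540 nm. Activity is expressed as Rose Bengal sodium equivalency.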

The nature of test [5]: qHTS assay to test for compound auto fluorescence at 590 nm (red) in HepG2 cell free culture (AID 720684). An outline of the steps:
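Red fluorescence (540 nm excitation, 590 nm emission) was measured after compound transfer into cell-free MEM supplemented with 10% FBS. Values are equivalencies against Rose Bengal sodium.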

Test [6] is described as follows: qHTS assay to test for compound auto fluorescence at 460 nm (blue) in HepG2 cell free culture (AID 720685). An outline of the steps:
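Compound (23 nL) or DMSO pinned into cell-free MEM with 10% FBS; blue fluorescence read at 405/460 nm excitation/emission, expressed as auto-fluorescence equivalency to triamterene.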

Test [7] in a line: qHTS assay to test for compound auto fluorescence at 535 nm (green) in HepG2 cell free culture (AID 720686).
Test [8] in a line: qHTS assay to test for compound auto fluorescence at 460 nm (blue) in HepG2 cells (AID 720687). An outline of the steps: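 Cells (2,000/well in MEM with 10% FBS) attached overnight at 37 C, then were exposed to compound or DMSO for 1 hr at 37 C, 5% CO2. Fluorescence read at Ex/Em 405/460 nm, expressed as triamterene-equivalent signal.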
In test [9] the target is Glucocorticoid receptor (Homo sapiens) (UniProt P04150). Nature of the test: qHTS assay to identify small molecule agonists of the glucocorticoid receptor (GR) signaling pathway (AID 720691; active = well fitted activation curve with a large enough effect in the signal ratio in the repeat runs, not every such curve was filed as active; the % refers to the signal ratio). As to conditions: GR-bla HeLa, beta-lactamase reporter ratio, 18 h; activation: at 62.4 µM (top of the series). An outline of the steps: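 Fluorescence intensity from LiveBLAzer B/G FRET substrate (2 h, room temperature) reports beta-lactamase expression driven by the glucocorticoid response element in GR-bla HeLa cells after 18 h compound exposure at 37 C.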
Sequence of Glucocorticoid receptor (Homo sapiens) (P04150 whole entry, looked up): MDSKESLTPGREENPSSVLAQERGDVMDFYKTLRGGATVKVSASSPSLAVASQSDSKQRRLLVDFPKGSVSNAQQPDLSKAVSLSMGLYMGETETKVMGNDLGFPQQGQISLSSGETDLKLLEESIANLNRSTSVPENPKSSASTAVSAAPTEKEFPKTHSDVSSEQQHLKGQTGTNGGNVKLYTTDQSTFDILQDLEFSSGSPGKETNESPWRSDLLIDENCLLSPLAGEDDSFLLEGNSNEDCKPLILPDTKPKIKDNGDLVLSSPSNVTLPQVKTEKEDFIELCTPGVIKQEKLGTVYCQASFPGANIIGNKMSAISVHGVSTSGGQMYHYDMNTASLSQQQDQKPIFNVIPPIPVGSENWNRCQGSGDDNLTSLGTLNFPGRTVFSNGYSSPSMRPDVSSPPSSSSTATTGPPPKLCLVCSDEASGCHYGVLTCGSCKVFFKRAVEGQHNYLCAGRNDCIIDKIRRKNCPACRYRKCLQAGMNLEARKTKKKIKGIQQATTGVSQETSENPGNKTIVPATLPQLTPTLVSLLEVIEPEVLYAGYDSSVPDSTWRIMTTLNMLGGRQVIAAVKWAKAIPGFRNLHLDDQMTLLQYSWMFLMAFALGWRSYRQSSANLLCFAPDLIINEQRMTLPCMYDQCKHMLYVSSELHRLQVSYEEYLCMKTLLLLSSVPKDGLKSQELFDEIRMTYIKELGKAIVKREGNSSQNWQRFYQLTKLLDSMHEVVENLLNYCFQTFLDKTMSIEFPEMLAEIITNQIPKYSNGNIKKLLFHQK

The target is the same in test [10]. Nature of the test: qHTS assay to identify small molecule antagonists of the glucocorticoid receptor (GR) signaling pathway (AID 720692; active = well fitted inhibition curve with a large enough effect in the signal ratio in the repeat runs, not every such curve was filed as active; the % refers to the signal ratio; note: potency is the fitted concentration of half-maximal effect). An outline of the steps:
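HeLa GR-bla cells; cmpd + dex 5 nM final, 18 h 37 C; LiveBLAzer B/G FRET substrate 2 h RT; fluorescence intensity read. Antagonist mode, qHTS.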

As for `C[C@@](Cc1ccc(O)c(O)c1)(NN)C(=O)O`, the Potency result in [1], in [2], in test [3], in test [4], in test [5] and in test [7] was “inactive” throughout. Further, the Potency entry in test [9] and in [10] was “inactive” throughout. The outcome in test [6] and in test [8] was inactive.

As to `CC(C)[C@H](N)C(=O)OCC(CO)OCn1cnc2c(=O)[nH]c(N)nc21` (stereo partly drawn), the Potency result in [1], in [2], in [3], in test [4], in test [5] and in test [7] was “inactive” throughout. In addition, the Potency result in test [9] and in [10] was “inactive” throughout. In addition, the molecule was classed as inactive in test [6] and in test [8].

On to `CCCCCc1ccc(C)cc1O`, for which the Potency result in test [1], in test [2], in test [3], in [4], in test [5] and in [7] was “inactive” in each case. Further, in [10], the Potency result is “inactive”. The outcome in test [6] and in test [8] was inactive.

For the molecule `CCOC(=O)CCC(=O)O[C@H]1[C@H](O[C@@H]2[C@@H](C)[C@H](O[C@H]3C[C@@](C)(OC)[C@@H](O)[C@H](C)O3)[C@@H](C)C(=O)O[C@H](CC)[C@@](C)(O)[C@H](O)[C@@H](C)C(=O)[C@H](C)C[C@@]2(C)O)O[C@H](C)C[C@@H]1N(C)C`, the Potency result in test [1], in test [2], in test [3], in test [4], in test [5] and in [7] was “inactive” in each case. Moreover, the Potency entry in test [9] and in test [10] was “inactive” each time. The molecule was called inactive in test [6] and in test [8].

Take `CC1(C)N=C(N)N=C(N)N1c1ccc(Cl)cc1`: the Potency entry in [1], in test [2], in test [3], in test [4], in test [5] and in [7] was “inactive” in each case. The Potency result in test [9] and in [10] was “inactive” throughout. Also, the outcome in [6] and in [8] was inactive.

For the molecule `CCNC(=O)[C@@H]1CCCN1C(=O)[C@H](CCCN=C(N)N)NC(=O)[C@H](CC(C)C)NC(=O)[C@@H](CC(C)C)NC(=O)[C@H](Cc1ccc(O)cc1)NC(=O)[C@H](CO)NC(=O)[C@H](Cc1c[nH]c2ccccc12)NC(=O)[C@H](Cc1cnc[nH]1)NC(=O)[C@@H]1CCC(=O)N1`, the Potency entry in test [1], in [2], in test [3], in [4], in test [5] and in [7] was “inactive” in each case. The Potency result in [9] and in [10] was “inactive” throughout. In addition, the molecule was called inactive in test [6] and in test [8].

Turning to `CC(=O)O[C@H]1C[C@@]2(C)[C@@H](C[C@@H](O)[C@H]3[C@@]4(C)CC[C@@H](O)[C@@H](C)[C@@H]4CC[C@@]32C)/C1=C(\CCC=C(C)C)C(=O)O`, the Potency result in [1], in test [2], in test [3], in test [4], in [5] and in [7] was “inactive” each time. Further, the Potency entry in [9] and in test [10] was “inactive” in each case. The call in test [6] and in test [8] was inactive.

Turning to `CO[C@@]1(NC(=O)C2SC(=C(C(N)=O)C(=O)O)S2)C(=O)N2C(C(=O)O)=C(CSc3nnnn3C)CS[C@@H]21` (stereo partly drawn), the Potency result in [1], in test [2], in [3], in [4], in test [5] and in test [7] was “inactive” in each case. The Potency result in test [9] and in test [10] was “inactive” each time. In addition, the call in [6] and in test [8] was inactive.

Turning to `CCC(=O)NCCC1CCc2ccc3c(c21)CCO3` (stereo not drawn), the Potency result in test [1], in test [2], in test [3], in test [4], in test [5] and in test [7] was “inactive” each time. For the same molecule, the Potency result in test [9] and in test [10] was “inactive” in each case. For the same molecule, the molecule was called inactive in test [6] and in test [8].

For `CC(=O)N[C@@H]1C(O[C@H]2O[C@H](C(=O)O)C(O)[C@H](O)[C@H]2O)[C@H](O)[C@@H](CO)O[C@H]1O[C@@H]1C(C(=O)O)O[C@@H](O[C@H]2[C@H](O)[C@@H](CO)OC(O)[C@@H]2NC(C)=O)[C@H](O)[C@H]1O` (stereo partly drawn), the Potency entry in [1], in test [2], in test [3], in test [4], in test [5] and in test [7] was “inactive” throughout. Moreover, the Potency result in test [9] and in test [10] was “inactive” in each case. Moreover, the molecule was called inactive in [6] and in test [8].

On to `Cc1nc(NS(=O)(=O)c2ccc(N)cc2)nc(C)c1Br`, for which the Potency result in [1], in [2], in [3], in [4], in test [5] and in [7] was “inactive” each time. Moreover, the Potency result in [9] and in test [10] was “inactive” each time. In addition, the molecule was called inactive in test [6] and in test [8].

With `CCC(=O)Oc1ccc2c(c1)CC[C@@H]1[C@@H]2CC[C@]2(C)[C@@H](OC(=O)CC)CC[C@@H]12`, the Potency entry in test [1], in test [2], in [3], in test [4], in test [5] and in [7] was “inactive” each time. In addition, the Potency entry in [9] is “inactive”. Also, the result in [6] and in test [8] was inactive. The Potency in [10] was 4.25 µM (active).

For the molecule `COC1=C(C(=O)O)N2C(=O)[C@@H](NC(=O)[C@H](N)C3=CCC=CC3)[C@H]2SC1`, the Potency entry in test [1], in test [2], in [3], in [4], in test [5] and in [7] was “inactive” in each case. Also, the Potency result in test [9] and in test [10] was “inactive” each time. The call in [6] and in test [8] was inactive.

For the molecule `CCCCC(O)c1ccccc1` (stereo not drawn), the Potency entry in test [1], in test [2], in [3], in test [4], in test [5] and in [7] was “inactive” each time. For the same molecule, the Potency entry in test [9] and in [10] was “inactive” each time. Also, the molecule was called inactive in test [6] and in test [8].

As to `O=C1O[C@H]2[C@H](O)[C@@H]1OC(O)[C@H]2O` (stereo partly drawn), the Potency result in test [1], in [2], in test [3], in test [4], in [5] and in [7] was “inactive” each time. Also, the Potency entry in test [9] and in test [10] was “inactive” each time. Moreover, the molecule was classed as inactive in test [6] and in test [8].

`CN[C@@H]1[C@H](O[C@H]2[C@H](O[C@H]3[C@H](O)[C@@H](O)[C@H](N=C(N)N)[C@@H](O)[C@@H]3N=C(N)N)O[C@@H](C)[C@]2(O)CO)O[C@@H](CO)[C@H](O)[C@H]1O`: the Potency entry in [1], in [2], in test [3], in [4], in test [5] and in test [7] was “inactive” in each case. The Potency result in test [9] and in test [10] was “inactive” in each case. Moreover, the molecule was classed as inactive in test [6] and in test [8].

On to `COC(=O)C1=C(C#N)NC(C)=C(C(=O)OC(C)C)C1c1cccc([N+](=O)[O-])c1` (stereo not drawn), for which the Potency result in test [1], in test [2], in test [3], in [4], in test [5] and in test [7] was “inactive” in each case. The result in test [6] and in [8] was inactive. For the same molecule, the Potency in [10] was 19 µM (active).

`C=C[C@]1(C)C[C@@H](OC(=O)CSC(C)(C)CNC(=O)[C@H](N)C(C)C)[C@]2(C)[C@H](C)CC[C@]3(CCC(=O)[C@H]32)[C@@H](C)[C@@H]1O`: the Potency result in [1], in test [2], in test [3], in test [4], in test [5] and in test [7] was “inactive” each time. Further, the Potency result in test [9] and in test [10] was “inactive” each time. The call in [6] and in [8] was inactive.
